Active and inactive are the calls of the source.
Assays:
[1] = small molecules captured by biotinylated probe aFSTL3 – biochemical, small-molecule microarray, fluorescence 635/667, stem cell growth factor project, primary screen (AID 1064); conditions: higher = more signal;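 note: measures binding of the biotinylated anti-FSTL3 antibody to printed compounds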
[2] = binders from COS7 lysate, DM2A8 probe, primary screen, torsin A project, cell lysate, small-molecule microarray, fluorescence 635/667 (AID 1065); conditions: higher = more signal, COS7 lysate expressing mutant human TOR1A
[3] = small molecules captured by biotinylated probe aFGF2 – biochemical, small-molecule microarray, fluorescence 635/667, stem cell growth factor project, primary screen (AID 1067); conditions: higher = more signal;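 note: measures binding of biotinylated aFGF2 protein to printed compounds on slides; z-score merges feature fluorescence and signal-to-noise across triplicate slides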
[4] = small molecules captured by biotinylated probe aFGF10 – biochemical, small-molecule microarray, fluorescence 635/667, stem cell growth factor project, primary screen (AID 1071); conditions: higher = more signal;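 note: score merges 667 nm spot intensity and signal to noise from triplicate slides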
[5] = target: Neurogenic locus notch homolog protein 2 (Homo sapiens) (UniProt Q04721); assay: small molecules binding Notch2 protein – biochemical, small-molecule microarray, 635 nm fluorescence, stem cell growth factors, primary screen (AID 1073); conditions: higher = more signal
Sequence of Neurogenic locus notch homolog protein 2 (Homo sapiens) (Q04721 whole entry, looked up, canonical isoform): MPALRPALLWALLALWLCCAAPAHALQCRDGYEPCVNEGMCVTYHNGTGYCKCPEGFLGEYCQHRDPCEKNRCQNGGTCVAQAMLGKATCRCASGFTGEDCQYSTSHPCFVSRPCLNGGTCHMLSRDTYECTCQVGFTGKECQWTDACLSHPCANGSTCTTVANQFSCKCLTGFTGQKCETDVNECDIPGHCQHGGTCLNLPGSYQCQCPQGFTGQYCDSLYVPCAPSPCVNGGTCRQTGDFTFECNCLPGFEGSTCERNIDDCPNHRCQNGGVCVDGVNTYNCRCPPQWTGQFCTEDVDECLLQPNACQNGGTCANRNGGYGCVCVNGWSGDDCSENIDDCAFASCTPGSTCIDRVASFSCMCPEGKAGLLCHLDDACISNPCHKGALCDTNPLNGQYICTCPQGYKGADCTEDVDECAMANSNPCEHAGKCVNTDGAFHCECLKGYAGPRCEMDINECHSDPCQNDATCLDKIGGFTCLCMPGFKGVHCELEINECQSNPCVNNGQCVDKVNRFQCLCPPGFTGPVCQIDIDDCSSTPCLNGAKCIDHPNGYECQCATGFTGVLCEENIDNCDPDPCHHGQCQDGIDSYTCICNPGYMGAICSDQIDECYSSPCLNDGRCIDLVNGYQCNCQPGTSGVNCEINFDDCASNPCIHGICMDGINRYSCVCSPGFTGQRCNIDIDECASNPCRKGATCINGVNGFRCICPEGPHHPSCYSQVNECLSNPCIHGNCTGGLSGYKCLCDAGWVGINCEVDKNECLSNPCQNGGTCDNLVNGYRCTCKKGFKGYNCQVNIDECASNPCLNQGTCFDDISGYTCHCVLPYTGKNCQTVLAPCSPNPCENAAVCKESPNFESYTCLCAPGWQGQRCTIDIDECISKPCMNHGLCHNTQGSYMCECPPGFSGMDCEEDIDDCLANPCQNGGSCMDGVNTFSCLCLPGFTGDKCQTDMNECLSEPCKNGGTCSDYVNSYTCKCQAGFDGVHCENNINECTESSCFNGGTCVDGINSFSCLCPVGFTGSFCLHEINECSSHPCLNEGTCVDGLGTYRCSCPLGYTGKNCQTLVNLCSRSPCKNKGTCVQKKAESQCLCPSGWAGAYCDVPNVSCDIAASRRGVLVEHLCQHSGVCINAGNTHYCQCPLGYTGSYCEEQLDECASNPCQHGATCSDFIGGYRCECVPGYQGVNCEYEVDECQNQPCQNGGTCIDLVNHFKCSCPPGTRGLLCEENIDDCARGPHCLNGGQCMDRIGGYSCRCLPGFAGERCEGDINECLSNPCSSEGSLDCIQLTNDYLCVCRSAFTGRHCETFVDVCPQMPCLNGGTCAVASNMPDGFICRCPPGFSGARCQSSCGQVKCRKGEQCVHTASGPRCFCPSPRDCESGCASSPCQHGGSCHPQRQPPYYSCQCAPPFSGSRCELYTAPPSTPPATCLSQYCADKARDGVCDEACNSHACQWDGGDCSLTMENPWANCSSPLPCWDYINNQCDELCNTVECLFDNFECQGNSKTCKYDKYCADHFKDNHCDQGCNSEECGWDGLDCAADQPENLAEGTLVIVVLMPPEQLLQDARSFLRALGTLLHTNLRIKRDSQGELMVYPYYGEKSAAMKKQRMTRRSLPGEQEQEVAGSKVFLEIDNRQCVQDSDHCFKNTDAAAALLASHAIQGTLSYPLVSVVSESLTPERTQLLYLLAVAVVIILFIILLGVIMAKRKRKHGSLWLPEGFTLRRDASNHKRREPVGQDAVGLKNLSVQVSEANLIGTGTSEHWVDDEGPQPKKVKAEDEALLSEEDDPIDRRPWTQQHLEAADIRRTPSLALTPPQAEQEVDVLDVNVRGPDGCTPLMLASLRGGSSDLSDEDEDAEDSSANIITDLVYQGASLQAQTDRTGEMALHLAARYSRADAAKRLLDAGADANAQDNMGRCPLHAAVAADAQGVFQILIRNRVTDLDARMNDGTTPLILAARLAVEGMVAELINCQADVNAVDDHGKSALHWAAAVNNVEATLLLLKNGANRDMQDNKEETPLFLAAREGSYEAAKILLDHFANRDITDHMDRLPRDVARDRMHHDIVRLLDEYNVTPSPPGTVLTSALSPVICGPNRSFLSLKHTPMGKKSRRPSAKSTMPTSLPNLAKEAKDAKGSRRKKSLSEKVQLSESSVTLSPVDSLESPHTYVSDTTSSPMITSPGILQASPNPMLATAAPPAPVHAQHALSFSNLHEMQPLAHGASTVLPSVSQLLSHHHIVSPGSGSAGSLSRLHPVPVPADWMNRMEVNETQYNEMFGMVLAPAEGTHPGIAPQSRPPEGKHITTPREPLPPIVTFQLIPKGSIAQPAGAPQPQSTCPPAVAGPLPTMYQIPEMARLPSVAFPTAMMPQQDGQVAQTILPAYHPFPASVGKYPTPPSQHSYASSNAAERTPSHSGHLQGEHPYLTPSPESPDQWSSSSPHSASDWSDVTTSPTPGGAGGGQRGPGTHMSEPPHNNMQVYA

[6] = target: Pro-neuregulin-1, membrane-bound isoform (Homo sapiens) (UniProt Q02297); assay: small molecules binding neuregulin-1 protein – biochemical, small-molecule microarray, fluorescence 635/667, psychiatric disease protein project, primary screen (AID 1075); conditions: NRG1 binding, 635 nm fluorescence, higher = more signal;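 note: score combines 667 nm spot fluorescence with signal to noise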
Sequence of Pro-neuregulin-1, membrane-bound isoform (Homo sapiens) (Q02297 whole entry, looked up, the tested form may be a part, canonical isoform): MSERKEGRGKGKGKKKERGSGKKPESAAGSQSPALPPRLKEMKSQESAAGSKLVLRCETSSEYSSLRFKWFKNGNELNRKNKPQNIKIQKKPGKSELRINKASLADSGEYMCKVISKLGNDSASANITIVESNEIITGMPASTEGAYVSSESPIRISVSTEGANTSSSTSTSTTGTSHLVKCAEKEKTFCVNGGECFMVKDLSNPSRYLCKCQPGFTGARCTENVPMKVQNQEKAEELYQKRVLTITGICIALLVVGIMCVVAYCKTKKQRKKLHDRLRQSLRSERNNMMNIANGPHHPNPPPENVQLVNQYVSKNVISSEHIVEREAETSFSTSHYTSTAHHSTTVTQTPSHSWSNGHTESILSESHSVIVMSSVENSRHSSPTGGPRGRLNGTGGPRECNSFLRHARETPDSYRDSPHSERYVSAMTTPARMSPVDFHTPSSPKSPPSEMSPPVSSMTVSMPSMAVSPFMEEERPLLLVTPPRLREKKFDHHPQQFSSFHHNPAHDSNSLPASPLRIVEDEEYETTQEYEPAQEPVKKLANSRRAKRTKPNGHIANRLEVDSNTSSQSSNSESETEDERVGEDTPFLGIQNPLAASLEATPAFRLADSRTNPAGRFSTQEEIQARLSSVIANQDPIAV

[7] = system: Neuregulin-1 EGF-like domain; assay: small molecules binding NRG1 EGF domain – biochemical, small-molecule microarray, 635 nm fluorescence, primary screen (AID 1081); conditions: higher = more signal;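 note: binding of the protein to compounds printed on small-molecule microarray slides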
[8] = FRG1 expression reporter modulators in myotubes – cell-based, C2C12 myotubes, firefly/Renilla luciferase, luminescence, FRG1 inhibition for FSHD, primary screen (AID 1084); conditions: FRG1 promoter luciferase, higher = more signal, called active from +8 up or from −8 down
[9] = small molecules captured by biotinylated probe aFST – biochemical, small-molecule microarray, fluorescence 635/667, stem cell growth factor project, primary screen (AID 1086); conditions: higher = more signal;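 note: score merges 667 nm fluorescence with signal-to-noise of each printed compound spot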
[10] = binders of probe aHhip on microarray, primary screen, stem cell growth factor project, biochemical, small-molecule microarray, fluorescence 635/667 (AID 1087); conditions: higher = more signal;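 note: score merges spot fluorescence at 667nm with spot signal to noise ratio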

Row | SMILES | composite z-score [1] | composite z-score [2] | composite z-score [3] | composite z-score [4] | composite z-score [5] | composite z-score [6] | composite z-score [7] | z-score [8] | composite z-score [9] | composite z-score [10]
1 | C#CCCCON=C1C[C@@H](O)[C@@H](O)[C@@H]2[C@@H]3C(=O)N(CCC(=O)OCC)C(=O)[C@@H]3CC[C@H]12 | -0.467 | 0.294 | -0.0502 | 0.481 | 0.872 | 0.64 | 0.685 | -1.41 (inactive) | 0.593 | -0.0994
2 | CC(CCN1CCCCc2nc(C)c(C)cc21)=NO[C@@H](C)c1cn([C@H](CO)Cc2ccccc2)nn1 | 1.22 | 1.06 | -0.177 | 0.171 | 0.174 | 0.605 | 0.695 | 1.19 (inactive) | 0.163 | 0.347
3 | COc1ccc(O[C@H]2C=C[C@@H](c3ccccc3)O[C@@H]2CON=CC[C@@H]2C=C[C@H](OC(C)=O)[C@@H](COC(C)=O)O2)cc1 | -0.142 | 0.0191 | -0.0667 | 0.138 | -0.265 | -0.364 | -0.216 | 1.01 (inactive) | 0.388 | -0.0994
4 | CCOC(=O)C1=NO[C@@]2(C=C(Br)C3(OCCCO3)[C@H]3O[C@H]32)C1 | 0.224 | 0.0735 | -0.116 | 1.05 | 0.282 | -0.467 | 0.646 | 0.0274 (inactive) | 0.248 | 0.0972
5 | CCOC(=O)[C@H](Cc1ccccc1)NC(=O)CCC1CC(OC(=O)NCCc2ccc(F)cc2)CC2(CCCC(COC(=O)NCc3ccccc3)O2)O1 (stereo not given in full) | -0.434 | -0.0986 | -0.0887 | 0.854 | 0.679 | 0.331 | 0.903 | 0.292 (inactive) | 0.0791 | -0.0994
6 | CC1O[C@H]2C3=C(C(=O)[C@@H]4O[C@@H]4[C@H]3O)[C@@H]1C1[C@@H](C)OC=C3[C@H](O)C4O[C@@H]4C(=NOCc4ccccc4)[C@]312 (stereo not given in full) | -0.379 | -0.488 | -0.166 | 0.0246 | 0.112 | -0.505 | -0.0339 | -1.15 (inactive) | -0.123 | -0.216
7 | CO[C@H]1COC(=O)[C@@H](C)COC(=O)[C@H](C)NC(=O)CC=C[C@H]1C | -0.451 | 1.18 | -0.0354 | 0.222 | 0.0126 | -0.521 | 0.734 | -0.53 (inactive) | 0.101 | -0.0557
8 | CCCNC(=O)OC[C@H]1O[C@H](c2ccccc2)C=C[C@@H]1Oc1ccc(OC)cc1 | -0.428 | 0.273 | 0.0299 | 0.594 | 0.344 | -0.327 | -0.0407 | -0.0983 (inactive) | -0.246 | -0.0994
9 | CO[C@H](C1CCCCC1)[C@H](C)C=CCC(=O)OCCCc1ccccc1 | -0.13 | 0.216 | -0.155 | -0.104 | -0.163 | -0.137 | -0.647 | 0.567 (inactive) | -0.175 | -0.145
10 | O=C1C=C[C@@H](O)[C@@H]2[C@@H]3C(=O)N(c4ccc(F)cc4F)C(=O)[C@@H]3CC[C@@H]12 | -0.298 | 0.55 | -0.0493 | 0.547 | 0.611 | 0.12 | 0.384 | -0.996 (inactive) | 0.142 | -0.0994
11 | CO[C@@H]1COC(=O)CC=C[C@@H](C)[C@@H]2C=C[C@H](O)[C@@H](COC(=O)CC=C[C@H]1C)O2 | -0.304 | 1.7 | -0.192 | -0.14 | -0.703 | -0.421 | 0.824 | -0.715 (inactive) | -0.245 | 0.0714
12 | C[C@H]1CC[C@H]2C(=O)O[C@H](COc3ccc(C(C)(C)C)cc3)CN2[C@@H]1c1ccc(Br)cc1 | -0.135 | 0.169 | -0.053 | -0.0634 | -0.0332 | 0.724 | -0.536 | -0.0935 (inactive) | 0.125 | -0.371
13 | C=CC[C@@H]1C=C[C@H](ON=C(C)CCC(=O)OC[C@H]2O[C@H](C#Cc3ccccc3)C=C[C@@H]2Oc2ccc(C)cc2)[C@@H](CO)O1 | -0.566 | 0.692 | 0.0624 | 0.782 | 1.12 | 0.661 | 0.984 | -0.349 (inactive) | 0.203 | 0.0373
14 | O=C1C[C@@H](O)[C@@H](O)[C@@H]2[C@@H]3C(=O)N(Cc4ccc5c(c4)OCO5)C(=O)[C@@H]3CC[C@H]12 | -0.296 | 0.348 | -0.0218 | 0.477 | 0.558 | 0.229 | 0.29 | 0.376 (inactive) | 0.078 | 0.0505
15 | CC(C)(C)N1C(=O)[C@H]2[C@H]3[C@H](O)[C@H](O)CC(=O)[C@H]3CC[C@H]2C1=O | -0.635 | 1.21 | -0.107 | 0.295 | 0.967 | 0.354 | 0.725 | -0.0954 (inactive) | 0.115 | -0.134
16 | CCOC(=O)[C@H](Cc1ccccc1)NC(=O)CCC1CC(OC(=O)NCc2ccc3c(c2)OCO3)CC2(CCCC(COC(=O)NCCc3ccccc3OC)O2)O1 (stereo not given in full) | -0.259 | 0.058 | -0.147 | 0.471 | 1.26 | 1.04 | 1.1 | 1.04 (inactive) | 0.569 | 0.141
17 | CC=CC1=C(CO)C(=O)[C@@H]2O[C@@H]2C1=O | -0.538 | -0.45 | -0.093 | 0.0736 | -0.126 | -0.719 | 0.687 | -0.078 (inactive) | -0.212 | -0.0994
18 | CCOC(=O)NN=C1C[C@@H](O)[C@@H](O)[C@@H]2[C@@H]3C(=O)N(c4cccc(Oc5ccccc5)c4)C(=O)[C@@H]3CC[C@H]12 | -0.441 | 0.192 | -0.187 | 0.221 | 0.615 | 0.855 | 0.234 | -0.0124 (inactive) | 0.0755 | -0.0645
19 | COC(=O)[C@@H]1CC[C@H](C)[C@@H](c2ccc(C)cc2)N1C(=O)c1ccc(C=NO[C@H](C)c2cn([C@@H]3COC[C@H]3O)nn2)cc1 | -0.591 | -0.314 | -0.0459 | 0.515 | 1.14 | 0.122 | 0.972 | 0.191 (inactive) | 0.165 | -0.124
20 | CC(C)CON=C1C[C@@H](O)[C@@H](O)[C@@H]2[C@@H]3C(=O)N(C4CCCCC4)C(=O)[C@@H]3CC[C@@H]12 | -0.216 | 1.2 | -0.0955 | 0.0675 | -0.0187 | 1.45 | -0.115 | -0.0468 (inactive) | -0.0424 | -0.0994
21 | CC(C)=CCCC(C)=CCON=C1C[C@@H](O)[C@@H](O)[C@@H]2[C@@H]3C(=O)N(c4ccc(F)cc4F)C(=O)[C@@H]3CC[C@H]12 | -0.292 | 0.611 | -0.174 | 0.03 | 1 | 1.06 | 0.849 | -0.389 (inactive) | 0.573 | 0.0976
22 | CO[C@@H]1COC(=O)[C@@H](C)COC(=O)[C@@H](C)NC(=O)CC=C[C@@H]1C | -0.538 | 0.544 | -0.133 | 0.231 | 0.198 | -0.308 | 0.675 | 0.156 (inactive) | -0.235 | -0.342
23 | C#CCCCON=C1[C@H]2CCn3c(=O)n(-c4ccccc4)c(=O)n3[C@H]2[C@H](O)[C@@H]2O[C@H]12 | -0.306 | 0.0575 | -0.24 | 0.201 | 0.47 | -0.0335 | 0.478 | -1.91 (inactive) | 0.212 | -0.134
24 | CC(C)=NO[C@H](C)c1cn([C@H](CO)Cc2ccccc2)nn1 | -0.125 | 0.364 | -0.0737 | -0.116 | 0.0781 | 0.274 | 0.316 | -0.266 (inactive) | 0.0676 | 0.0972
25 | O=C1C[C@@H](O)[C@@H](O)[C@@H]2[C@@H]3C(=O)N(C[C@@H]4CCCO4)C(=O)[C@@H]3CC[C@@H]12 | -0.58 | 0.203 | -0.0329 | 0.58 | 0.686 | 0.123 | 0.459 | -1.13 (inactive) | 0.817 | 0.21
